This is an account of results in PubChem BioAssay (Tox21).

Assay [1] is described as follows: qHTS assay to identify small molecule HDAC inhibitors (AID 1259364). Also: potency is read from the fitted curve at half-maximal effect.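 Also: wild-type HCT-116 cells with endogenous class I/II HDAC activity; nearly all actives have a fitted effect of over 45% in size.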 The method, boiled down:
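HCT-116 wt cells, 1,500/well, overnight attach. Compounds (DMSO) 2 h, 37 °C. HDAC-Glo I/II, 30 min RT. Luminescence.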

Assay [2] in a line: qHTS assay to identify small molecule HDAC inhibitors - cell viability counter screen (AID 1259365). Also: nearly all actives have a fitted effect of over 50% in size. Also: potency is read from the fitted curve at half-maximal effect. The method, boiled down:
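Wild-type HCT-116 cells were seeded at 1,500 per well, incubated overnight at 37 C, then exposed to compounds in DMSO for 2hr. Viability was read by CellTiter-Glo luminescence after 30min at room temperature.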

Assay [3] can be described thus: qHTS assay to identify small molecule agonists of the sonic hedgehog signaling (Shh) pathway - cell viability counter screen (AID 1259366). Also: nearly all actives have a fitted effect of over 50% in size. Also: potency is read from the fitted curve at half-maximal effect. The method, boiled down: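 NIH/3T3-derived 3T3 Gli1-Luc cells (stable Gli1-responsive firefly luciferase reporter) were seeded, rested 4 hr at 37 C/5% CO2, then exposed to compounds in DMSO for 24 hr; viability was read by CellTiter-Fluor fluorescence in the same wells.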

The nature of assay [4]: qHTS assay to identify small molecule antagonists of the sonic hedgehog signaling (Shh) pathway - cell viability counter screen (AID 1259367). Also: nearly all actives have a fitted effect of over 55% in size. Also: potency is read from the fitted curve at half-maximal effect. In outline:
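Viability was read by CellTiter-Fluor fluorescence in the same wells, reagent added 23 hr into compound treatment and incubated 1 hr at 37C. The 3T3 Gli1-Luc reporter cells (2,000/well) received conditioned medium after compound and ran 24 hr.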

A short description of assay [5]: qHTS assay to identify small molecule agonists of the sonic hedgehog signaling (Shh) pathway (AID 1259368; calls by dose curve; also: series mostly up to about 92 µM; nearly all actives have a fitted effect of over 15% in size). In outline: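 Following a 24 hr incubation with DMSO-dissolved compounds at 37 C, 5% CO2, Gli1-Luc NIH/3T3-derived cells received luciferase reagent for 30 min at room temperature prior to luminescence measurement.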
The nature of assay [6]: qHTS assay to identify small molecule antagonists of the sonic hedgehog signaling (Shh) pathway (AID 1259369; calls by dose curve; also: nearly all actives have a fitted effect of over 45% in size; also: potency is read from the fitted curve at half-maximal effect). In outline: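 Read-out is luminescence from a firefly luciferase gene controlled by the Gli1 response element, in 3T3Gli1-Luc cells pre-incubated 4hr then exposed to compounds and conditioned medium for 24hr.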
Assay [7] in a line: qHTS assay to identify small molecule agonists of the androgen receptor (AR) signaling pathway in the presence of an antagonist - cell viability counter screen (AID 1259379). Also: nearly all actives have a fitted effect of over 25% in size. Also: potency is read from the fitted curve at half-maximal effect. In outline: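 Each compound was tested at 15 concentrations on MDA-kb2 cells in the presence of 3.0uM nilutamide. Viability was measured by CellTiter-Fluor fluorescence after a 16 hr incubation at 37C in a CO2-free atmosphere.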

Assay [8] is described as follows: qHTS assay to identify small molecule agonists of the estrogen receptor beta (ER-beta) signaling pathway - cell viability counter screen (AID 1259380). Also: nearly all actives have a fitted effect of over 30% in size. Also: potency is read from the fitted curve at half-maximal effect. In outline:
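Compounds dissolved in DMSO were pin-transferred onto ER-beta-UAS-bla HEK293T cells that had settled 6 hr, and exposure ran 16 hr at 37C. Following the reporter read, CellTiter-Glo luminescence after 30 min at room temperature indicated cytotoxicity.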

Assay [9] is described as follows: qHTS assay to identify small molecule antagonists of the estrogen receptor beta (ER-beta) signaling pathway - cell viability counter screen (AID 1259382). Also: nearly all actives have a fitted effect of over 55% in size. Also: potency is read from the fitted curve at half-maximal effect. In outline: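 CellTiter-Glo ATP luminescence measured after the LiveBLAzer read in the same wells; ER-beta-UAS-bla HEK293T cells, 16 hr compound treatment with 1nM 17-beta-estradiol agonist at 37C, 5% CO2.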
Assay [10] deals with Estrogen receptor (Homo sapiens) (UniProt P03372). In words: qHTS assay to identify small molecule antagonists of the estrogen receptor alpha (ER-alpha) signaling pathway using the BG1 cell line in the presence of 0.1 nM 17-beta-estradiol (AID 1259244). Also: nearly all actives have a fitted effect of over 50% in size. Also: potency is read from the fitted curve at half-maximal effect. The method, boiled down: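 Luciferase signal from VM7Luc4E2 ERE-reporter cells, co-dosed with test compound and 0.1 nM final 17beta-estradiol for 22 h, read with ONE-Glo.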

The target is the same in assay [11]. Put plainly: qHTS assay to identify small molecule agonists of the estrogen receptor alpha (ER-alpha) signaling pathway in the presence of an antagonist (AID 1259383; calls by dose curve; also: nearly all actives have a fitted effect of over 15% in size; also: potency is read from the fitted curve at half-maximal effect; as to activation: top concentration of the series differs between compounds). The method, boiled down:
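Luminescent ERE-luciferase reporter, VM7Luc4E2 cells (endogenous ER-alpha); 10.0nM ICI-182,780 final; 15-point compound titration; 22hr at 37C; ONE-Glo, 30min RT.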

The nature of assay [12]: qHTS assay to identify small molecule agonists of the estrogen receptor alpha (ER-alpha) signaling pathway in the presence of an antagonist - cell viability counter screen (AID 1259386).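 Also: cells exposed to compounds for 22 h at 37 °C before the viability read; nearly all actives have a fitted effect of over 30% in size.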 Also: potency is read from the fitted curve at half-maximal effect. The method, boiled down: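 Using estrogen-depleted VM7Luc4E2 cells, the 15-concentration compound series was applied together with 10.0nM ICI-182,780 and incubated 22hr at 37C/5% CO2. Cell viability was then scored by CellTiter-Fluor.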

The target in assay [13] is Progesterone receptor (Homo sapiens) (UniProt P06401). Put plainly: qHTS assay to identify small molecule antagonists of the progesterone receptor (PR) signaling pathway (AID 1346795; active = well fitted inhibition curve with a large enough effect in the signal ratio in the repeat runs, not every such curve was filed as active; the % refers to the signal ratio; also: potency is read from the fitted curve at half-maximal effect). The method, boiled down: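 PR-UAS-bla HEK293T cells carrying a UAS-driven beta-lactamase reporter were plated in medium with 2% charcoal-stripped FBS and rested 6 hr at 37C. Compounds were added with 1 nM R5020 (final) for 16 hr, then FRET substrate loaded 2 hr at room temperature.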

Assay [14] is described as follows: qHTS assay to identify small molecule phospholipidosis (PLD) inducers (AID 1259344; active = well fitted curve in the direction sought with a large enough effect; an effect the other way counts as inactive or inconclusive). The method, boiled down: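 Phospholipid accumulation was scored by imaging: fixed, Hoechst-counterstained HepG2 cells stained with LipidTOX Red after 24 h compound exposure at 37 C. Read-outs were pit count and pit intensity per well or per cell, with amiodarone and DMSO controls.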

Assay [15] in a line: qHTS assay to identify small molecule agonists or antagonists of the thyroid stimulating hormone receptor (TSHR) signaling pathway - wild type cell line counter screen (AID 1259384; calls by dose curve). In outline: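 Counter screen in untransfected Hek293: compounds (15-point titration, triplicate) plus phosphodiesterase inhibitor Ro20-1724 added after 18 h plating; 30 min RT. Intracellular cAMP via competitive d2/cryptate immunoassay, 1 h incubation.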

In assay [16] the target is Thyrotropin receptor (Homo sapiens) (UniProt P16473). Put plainly: qHTS assay to identify small molecule antagonists of the thyroid stimulating hormone receptor (TSHR) signaling pathway (AID 1259385; calls by dose curve; also: nearly all actives have a fitted effect of over 20% in size; also: potency is read from the fitted curve at half-maximal effect). The method, boiled down: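 Antagonist mode: compound-treated TSHR-expressing HEK293 cells were stimulated with 1.5 ng/mL TSH (final) in presence of Ro20-1724 for 30 min at RT. HTRF cAMP detection after 1 h; each compound tested at 15 concentrations, triplicate.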

The target of assay [17] is Estrogen receptor beta (Homo sapiens) (UniProt Q92731). In words: qHTS assay to identify small molecule agonists of the estrogen receptor beta (ER-beta) signaling pathway (AID 1259377; active = well fitted activation curve with a large enough effect in the signal ratio in the repeat runs, not every such curve was filed as active; the % refers to the signal ratio). In outline: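 ER-beta-UAS-bla HEK293T (GripTite) cells carrying a UAS-driven beta-lactamase reporter, in medium with 2% charcoal-stripped FBS, were exposed to compounds for 16 hr at 37C; LiveBLAzer B/G FRET substrate was then added and fluorescence read after 2 hours at room temperature.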

Assay [18] shares this target. In words: qHTS assay to identify small molecule antagonists of the estrogen receptor beta (ER-beta) signaling pathway (AID 1259378; active = well fitted inhibition curve with a large enough effect in the signal ratio in the repeat runs, not every such curve was filed as active; the % refers to the signal ratio). The method, boiled down: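 Antagonist mode: compounds added to beta-lactamase reporter HEK293T ER-beta-UAS cells stimulated with E2 (1nM final), 16 hr at 37C. LiveBLAzer B/G FRET substrate, 2 hours room temperature, fluorescence read-out.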

In assay [19] the target is Androgen receptor (Homo sapiens) (UniProt P10275). Put plainly: qHTS assay to identify small molecule agonists of the androgen receptor (AR) signaling pathway in the presence of an antagonist (AID 1259381; calls by dose curve; also: nearly all actives have a fitted effect of over 15% in size). The method, boiled down:
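Plated MDA-kb2 cells (3,000/well) were pre-incubated 5hr, given nilutamide (3.0uM final) or buffer, then dosed with compounds in DMSO at 15 concentrations. Luciferase activity was quantified by luminescence after 16hr at 37C.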

Assay [20] has as its target Progesterone receptor (Homo sapiens) (UniProt P06401). Put plainly: qHTS assay to identify small molecule agonists of the progesterone receptor (PR) signaling pathway (AID 1346784; calls by dose curve; also: nearly all actives have a fitted effect of over 30% in size). The method, boiled down: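 PR-UAS-bla HEK 293T cells carrying a UAS-driven beta-lactamase reporter were seeded in medium with 2% charcoal-stripped FBS, preincubated 6 hr at 37C, then exposed to compounds in DMSO for 16 hr; agonism was read by LiveBLAzer B/G FRET fluorescence.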

Molecules are shown by their SMILES. Several values for one entry are separate records, joined by “and”; a condition that tells them apart may be missing. Identical values can stand only once. Records with an inconclusive call do not appear. Some structures have more than one record in an assay (separate samples or runs), and their calls can disagree. Activity calls are given as the source filed them. Unless noted, calls follow the shape of the dose curve; as a rule, active = well fitted curve in the direction sought with a large enough effect in the repeat runs; inconclusive = weak or mixed curves; inactive = no such curve, though single readings can be large; an effect the other way counts as inactive or inconclusive.
% is scaled to controls: 0 for no effect and ±100 for the full control effect.

Sequence of Progesterone receptor (Homo sapiens) (P06401 whole entry, looked up): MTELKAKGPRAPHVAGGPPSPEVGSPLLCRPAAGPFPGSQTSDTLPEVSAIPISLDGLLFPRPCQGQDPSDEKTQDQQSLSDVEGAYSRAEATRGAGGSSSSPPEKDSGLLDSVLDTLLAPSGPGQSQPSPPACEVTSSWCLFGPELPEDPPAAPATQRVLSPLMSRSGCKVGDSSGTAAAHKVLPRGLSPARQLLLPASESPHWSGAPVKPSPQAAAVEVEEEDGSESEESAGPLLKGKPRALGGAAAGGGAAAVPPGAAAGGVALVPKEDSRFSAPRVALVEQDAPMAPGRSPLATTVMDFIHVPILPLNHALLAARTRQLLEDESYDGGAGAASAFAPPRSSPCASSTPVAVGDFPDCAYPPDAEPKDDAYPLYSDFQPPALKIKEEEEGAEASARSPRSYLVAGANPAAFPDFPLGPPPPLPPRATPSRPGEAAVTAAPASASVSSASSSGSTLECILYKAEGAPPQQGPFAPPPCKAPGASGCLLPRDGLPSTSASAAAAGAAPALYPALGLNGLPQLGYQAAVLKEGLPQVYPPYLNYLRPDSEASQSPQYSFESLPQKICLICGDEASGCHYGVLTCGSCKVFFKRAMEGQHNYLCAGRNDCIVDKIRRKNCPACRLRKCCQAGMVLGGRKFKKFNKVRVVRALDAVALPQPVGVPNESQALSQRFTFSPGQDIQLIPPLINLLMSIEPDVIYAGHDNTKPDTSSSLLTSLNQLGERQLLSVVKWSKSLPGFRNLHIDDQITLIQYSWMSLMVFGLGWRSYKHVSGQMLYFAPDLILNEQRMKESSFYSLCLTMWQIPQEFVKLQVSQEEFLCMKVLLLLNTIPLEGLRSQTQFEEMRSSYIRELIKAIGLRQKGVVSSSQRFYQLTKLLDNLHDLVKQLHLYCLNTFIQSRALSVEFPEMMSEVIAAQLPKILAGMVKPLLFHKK
Sequence of Thyrotropin receptor (Homo sapiens) (P16473 whole entry, looked up): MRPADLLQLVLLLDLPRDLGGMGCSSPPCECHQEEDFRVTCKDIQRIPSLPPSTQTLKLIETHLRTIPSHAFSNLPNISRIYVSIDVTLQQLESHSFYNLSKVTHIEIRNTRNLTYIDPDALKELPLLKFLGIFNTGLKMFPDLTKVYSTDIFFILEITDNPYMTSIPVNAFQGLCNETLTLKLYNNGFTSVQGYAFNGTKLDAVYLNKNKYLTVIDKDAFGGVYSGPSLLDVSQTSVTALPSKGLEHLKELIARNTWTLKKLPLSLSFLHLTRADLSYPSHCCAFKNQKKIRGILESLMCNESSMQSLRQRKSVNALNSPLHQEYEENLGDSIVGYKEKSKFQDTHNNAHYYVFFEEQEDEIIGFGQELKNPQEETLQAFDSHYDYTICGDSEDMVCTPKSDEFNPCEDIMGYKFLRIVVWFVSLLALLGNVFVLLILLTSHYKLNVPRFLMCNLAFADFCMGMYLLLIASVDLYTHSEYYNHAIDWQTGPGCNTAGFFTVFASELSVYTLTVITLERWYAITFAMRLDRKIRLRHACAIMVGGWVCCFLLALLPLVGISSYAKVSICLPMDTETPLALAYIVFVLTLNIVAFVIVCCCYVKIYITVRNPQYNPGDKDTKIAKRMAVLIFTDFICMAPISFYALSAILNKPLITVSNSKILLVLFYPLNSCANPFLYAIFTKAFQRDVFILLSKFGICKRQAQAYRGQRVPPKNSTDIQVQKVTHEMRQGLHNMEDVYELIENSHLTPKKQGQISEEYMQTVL
Sequence of Estrogen receptor beta (Homo sapiens) (Q92731 whole entry, looked up): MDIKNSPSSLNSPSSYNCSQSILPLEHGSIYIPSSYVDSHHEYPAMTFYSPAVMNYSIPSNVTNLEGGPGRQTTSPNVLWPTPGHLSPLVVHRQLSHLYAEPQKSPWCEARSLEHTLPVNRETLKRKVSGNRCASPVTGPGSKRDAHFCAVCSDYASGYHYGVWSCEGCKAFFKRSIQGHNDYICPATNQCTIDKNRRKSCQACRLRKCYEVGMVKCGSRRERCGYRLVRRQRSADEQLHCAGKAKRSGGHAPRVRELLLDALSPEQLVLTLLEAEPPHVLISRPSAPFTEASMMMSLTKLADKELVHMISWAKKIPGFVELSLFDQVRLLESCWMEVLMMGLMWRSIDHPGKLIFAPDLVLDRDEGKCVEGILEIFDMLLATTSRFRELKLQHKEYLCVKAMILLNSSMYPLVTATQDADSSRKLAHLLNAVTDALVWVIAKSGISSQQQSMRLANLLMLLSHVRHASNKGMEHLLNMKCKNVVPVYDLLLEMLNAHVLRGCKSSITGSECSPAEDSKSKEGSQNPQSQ
Sequence of Estrogen receptor (Homo sapiens) (P03372 whole entry, looked up): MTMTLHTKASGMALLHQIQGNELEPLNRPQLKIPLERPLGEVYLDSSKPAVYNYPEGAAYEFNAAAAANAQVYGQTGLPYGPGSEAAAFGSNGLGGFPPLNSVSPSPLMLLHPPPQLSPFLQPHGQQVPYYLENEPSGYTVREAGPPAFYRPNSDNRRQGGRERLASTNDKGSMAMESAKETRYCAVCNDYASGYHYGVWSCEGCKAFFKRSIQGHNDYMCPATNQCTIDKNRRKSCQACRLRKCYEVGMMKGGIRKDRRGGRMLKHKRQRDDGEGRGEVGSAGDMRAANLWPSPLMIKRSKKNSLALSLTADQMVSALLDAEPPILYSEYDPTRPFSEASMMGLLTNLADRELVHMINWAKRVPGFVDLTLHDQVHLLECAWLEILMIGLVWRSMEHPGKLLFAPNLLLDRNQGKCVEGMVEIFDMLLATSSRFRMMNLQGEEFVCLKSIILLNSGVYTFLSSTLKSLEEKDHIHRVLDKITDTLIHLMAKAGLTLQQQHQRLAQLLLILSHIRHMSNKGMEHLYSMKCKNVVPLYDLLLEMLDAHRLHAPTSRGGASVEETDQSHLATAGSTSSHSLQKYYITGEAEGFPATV
Sequence of Androgen receptor (Homo sapiens) (P10275 whole entry, looked up): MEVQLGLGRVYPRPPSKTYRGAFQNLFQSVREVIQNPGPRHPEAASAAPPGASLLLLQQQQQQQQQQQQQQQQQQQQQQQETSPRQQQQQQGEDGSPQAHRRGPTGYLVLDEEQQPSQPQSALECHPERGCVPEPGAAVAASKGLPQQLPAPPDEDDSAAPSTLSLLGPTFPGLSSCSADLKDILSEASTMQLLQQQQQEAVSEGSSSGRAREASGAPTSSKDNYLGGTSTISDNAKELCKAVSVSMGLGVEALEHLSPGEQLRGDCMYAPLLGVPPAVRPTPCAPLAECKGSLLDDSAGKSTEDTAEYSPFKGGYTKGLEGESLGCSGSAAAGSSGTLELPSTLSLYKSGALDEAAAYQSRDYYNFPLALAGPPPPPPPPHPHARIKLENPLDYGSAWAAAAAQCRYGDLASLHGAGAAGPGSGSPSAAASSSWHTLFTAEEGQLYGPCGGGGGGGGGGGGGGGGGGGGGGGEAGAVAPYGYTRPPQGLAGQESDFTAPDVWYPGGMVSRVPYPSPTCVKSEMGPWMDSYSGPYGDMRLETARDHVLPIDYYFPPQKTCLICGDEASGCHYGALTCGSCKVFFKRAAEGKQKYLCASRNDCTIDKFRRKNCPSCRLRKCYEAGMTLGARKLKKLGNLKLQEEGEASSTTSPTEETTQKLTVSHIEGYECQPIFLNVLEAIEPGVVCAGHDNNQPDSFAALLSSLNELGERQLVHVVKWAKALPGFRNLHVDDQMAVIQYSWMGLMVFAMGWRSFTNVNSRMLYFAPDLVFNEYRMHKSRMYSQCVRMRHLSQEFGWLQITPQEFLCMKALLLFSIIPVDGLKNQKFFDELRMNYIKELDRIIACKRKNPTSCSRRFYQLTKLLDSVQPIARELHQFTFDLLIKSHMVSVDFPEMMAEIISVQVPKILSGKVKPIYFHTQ

Turning to `O=S(=O)(O)O`, the Potency entry in assay [1], in assay [2], in assay [3], in assay [4], in [6] and in assay [7] was “inactive” each time. Also, the Potency entry in [8] and in assay [9] was “inactive” in each case. Besides, the result in assay [5] was inactive.
Turning to `Cc1cc(-c2ccc(N)c(C)c2)ccc1N`, the Potency in [10] is 34.4 µM (active); in assay [1] it was 48.4 µM (active); in [6], 8.73 µM (active); in [11], 2.14 µM (active) and inactive; in assay [13], 61.8 µM (active) and 48.4 µM (active) and 17.2 µM (active). Also, the Potency entry in assay [2], in assay [3], in assay [4], in assay [7], in assay [9] and in assay [12] was “inactive” in each case. Moreover, in [5], the outcome was inactive.
In the case of `C1CCC(NC2CCCCC2)CC1`, the Potency entry in assay [10], in [1], in assay [2], in assay [3], in [4] and in [6] was “inactive” in each case. The Potency entry in assay [7], in [8], in assay [9], in assay [11], in [15] and in assay [16] was “inactive” in each case. The Potency result in [12] and in assay [13] was “inactive” each time. Further, the molecule was called inactive in [14] and in [5].
On to `CCC(=O)C(CC(C)N(C)C)(c1ccccc1)c1ccccc1` (centres undefined), for which the Potency result in assay [10], in assay [1], in assay [18], in assay [7], in assay [9] and in [11] was “inactive” each time. Besides, the Potency result in assay [15], in assay [16] and in [13] was “inactive” in each case. Further, the PLD induction in assay [14] was 2.52% [at 3.15 µM] (inactive). Moreover, the Potency in assay [4] was 27.4 µM (active); in assay [6], 24.4 µM (active) and inactive; in assay [8], 54.7 µM (active). Further, the call in [5], in [17] and in assay [19] was inactive.
With `C=CCOC(Cn1ccnc1)c1ccc(Cl)cc1Cl` (centres undefined), the molecule was called inactive in assay [14] and in assay [5]. The Potency entry in assay [1], in assay [2], in assay [3], in assay [4], in assay [15] and in assay [16] was “inactive” each time. Besides, the Potency result in assay [20] was “inactive”. The Potency was 13.7 µM (active) and 9.69 µM (active) in assay [6]; 61.3 µM (active) and inactive in assay [7]; 27.4 µM (active) and 24.3 µM (active) in assay [8]; 30.7 µM (active) and inactive in [9]; 6.13 µM (active) and 6.68 µM (active) in assay [13].
For the molecule `CN(C)[C@@H]1C(=O)C(C(N)=O)=C(O)[C@@]2(O)C(=O)C3=C(O)c4c(O)cccc4[C@@](C)(O)[C@H]3[C@H](O)[C@@H]12`, the molecule was classed as inactive in [14] and in assay [5]. Besides, the Potency result in assay [1], in assay [2], in [3], in [4], in assay [6] and in assay [7] was “inactive” in each case. Also, the Potency entry in assay [8], in assay [9], in assay [15] and in [16] was “inactive” throughout.
For the molecule `Oc1ccccc1-c1ccccc1`, the Potency entry in assay [10], in assay [1], in assay [2], in assay [3], in [4] and in [7] was “inactive” throughout. Besides, the Potency result in assay [8], in assay [9], in assay [11], in [20] and in assay [13] was “inactive” throughout. Besides, the molecule was classed as inactive in assay [14] and in assay [5]. For the same molecule, the Potency entry in assay [6] is “inactive and 62.6 µM (active)”.
On to `CCCCCCCCCCCCCC[P+](CCCCCC)(CCCCCC)CCCCCC`, for which the Potency in [10] is 2.74 µM (active) and 3.09 µM (active) and 3.43 µM (active); in assay [2] it was 34.5 µM (active) and 69.1 µM (active) and inactive; in assay [3] it was 13.7 µM (active) and 21.9 µM (active) and inactive; in [4], 15.4 µM (active) and 54.9 µM (active) and inactive; in [6], 1.09 µM (active) and 1.1 µM (active) and 769 nM (active); in assay [7], 9.73 µM (active) and 24.5 µM (active) and 2.43 µM (active). The Potency in assay [8] is 12.2 µM (active) and 27.5 µM (active); in assay [9] it was 13.7 µM (active) and 27.5 µM (active) and inactive; in assay [16] it was 68.9 µM (active) and 69.1 µM (active) and inactive; in assay [12], 9.73 µM (active) and 21.9 µM (active) and 6.85 µM (active). The Potency entry in assay [1], in assay [11], in [15], in assay [20] and in assay [13] was “inactive” in each case. In addition, the molecule was called inactive in assay [5].
